Potency and affinity values are given separately. Records with an inconclusive call do not appear. Where a call stands in place of a potency, no number is given. A number with no mark means an inactive call. Activity calls are given as the source filed them.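 How the source made its calls, unless noted: active means a dose-response fit showing signal loss, with half-maximal concentration no higher than twice the top tested dose; inconclusive means flat fit between 30% and 70% signal loss, or poor fit; inactive means the rest.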
Experiments:
[1] = inducers of Cryptococcus neoformans cell lysis, dose response, AK release luminescence, cherry-picks (AID 687000;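 active means fitted dose curve reaches 40% lysis signal rise at or below the highest valid concentration tested for that sample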;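 further: luminescent detection of adenylate kinase leaking from lysed yeast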)
[2] = HepG2 cell cytotoxicity, dose response, cytotoxicity control, cherry-picks, set 2 (AID 687002)
[3] = HeLa cell cytotoxicity, dose response, cytotoxicity control, ATP luminescence, cherry-pick samples (AID 687004;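 active means a fitted half-maximal concentration no higher than twice the top valid tested dose, with signal falling as cells die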)
[4] = Cryptococcus neoformans growth inhibition, dose response, Alamar Blue, cherry-picks (AID 686998;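 active means falling signal with fitted half-maximal potency no higher than twice the top valid tested dose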)

Compound | outcome [1] | outcome [2] | outcome [3] | outcome [4]
CC(=O)c1ccc(OCC(=O)NCc2ccc(F)cc2)cc1 | inactive | inactive | inactive | –
Cc1ccc2cc(NC(=O)c3ccccc3)ccc2n1 | inactive | inactive | – | –
COc1ccc(C#Cc2ccc3c(c2)O[C@H](CN(C)C(C)=O)[C@@H](C)CN([C@@H](C)CO)S3(=O)=O)cc1 | inactive | inactive | inactive | –
Cc1ccc(NC(=S)Nc2ccc(Cl)c(Cl)c2)c(OC(F)F)c1 | inactive | inactive | – | –
C[C@@H]1CN([C@@H](C)CO)C(=O)Cc2cc(NS(=O)(=O)c3ccccc3)ccc2O[C@@H]1CN(C)Cc1ccc(Cl)c(Cl)c1 | inactive | inactive | – | –
O=C(C1CCOCC1)N1C[C@H]2[C@@H](c3ccccc31)[C@@H](CO)N2Cc1ccccc1Cl | inactive | inactive | – | –
N#C[C@H]1[C@@H](c2ccc(C#CCC3CCCC3)cc2)[C@@H](CO)N1C(=O)c1ccccn1 | inactive | inactive | – | –
O=C(CC1CC1)N1[C@@H]2CN(S(=O)(=O)c3ccccc3)c3ccccc3[C@@H]2[C@@H]1CO | – | – | inactive | inactive
CN1CCN(CCCNC(=O)c2ccc(/C=C3\Oc4ccccc4N(Cc4ccccc4F)C3=O)cc2)CC1 | inactive | inactive | – | –
O=C(NC(=S)Nc1cccc(F)c1)c1cccc([N+](=O)[O-])c1 | – | inactive | inactive | inactive
Cc1ccc(-n2ncc3c(SCC(N)=O)ncnc32)cc1C | inactive | inactive | – | –
COc1cccc(NC(=O)N2C[C@H](O)COC[C@H]3O[C@@H](CC(=O)NCc4ccccc4F)CC[C@@H]32)c1 | – | inactive | inactive | inactive
C[C@H](CO)N1C[C@H](C)[C@@H](CN(C)Cc2ccc(-c3ccccc3)cc2)Oc2ccc(NC(=O)Nc3ccc(C(F)(F)F)cc3)cc2C1=O | – | inactive | inactive | inactive
CCOC(=O)NCc1ccc2[nH]c(C)cc2c1 | inactive | inactive | inactive | –
C[C@H]1CN([C@@H](C)CO)C(=O)c2cc(-c3ccc(F)cc3)cnc2O[C@@H]1CN(C)CC1CCCCC1 | – | inactive | inactive | inactive
CC(C)CC#Cc1ccc2c(c1)O[C@H](CN(C)C(=O)C1CCC1)[C@@H](C)CN([C@@H](C)CO)S2(=O)=O | inactive | inactive | – | –
CN1c2ccc(-c3ccc(F)cc3)cc2[C@@H]2[C@@H](CCN2C(=O)C2CCOCC2)[C@@H]1CO | inactive | inactive | inactive | –
CC(C)NC(=O)Nc1ccc2c(c1)CC(=O)N([C@H](C)CO)C[C@H](C)[C@@H](CN(C)C(=O)Nc1ccc3c(c1)OCO3)O2 | inactive | inactive | – | –
CC(C)CC#Cc1cnc2c(c1)C(=O)N([C@H](C)CO)C[C@H](C)[C@@H](CN(C)Cc1cccc(F)c1)O2 | – | inactive | inactive | inactive
C(=Nn1cnnc1)c1ccc2c(c1)CCC2 | inactive | inactive | – | –
Cc1ccc(N2CCN(C(CCc3ccccc3)C(=O)Nc3c(C)cccc3C)CC2)cc1 (stereo unspecified) | inactive | inactive | – | –

From PubChem BioAssay
